Source: PubChem
This is a sample that favours compounds with a hit; in the whole collection about 2.4% have one here.
D2 PAM-1: positively modulates the human D2 dopamine receptor allosterically; HEK293 T-REx D2, calcium flux, EC20 dopamine potentiation; potentiation, % at 10 µM; 340,000 compounds, 0.34% hits; AID 485347;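 active = potentiation over 3 SD above the plate norm, cut at about 30% in these data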; note: 0% is about no effect
Target sequence (P14416 whole entry, looked up): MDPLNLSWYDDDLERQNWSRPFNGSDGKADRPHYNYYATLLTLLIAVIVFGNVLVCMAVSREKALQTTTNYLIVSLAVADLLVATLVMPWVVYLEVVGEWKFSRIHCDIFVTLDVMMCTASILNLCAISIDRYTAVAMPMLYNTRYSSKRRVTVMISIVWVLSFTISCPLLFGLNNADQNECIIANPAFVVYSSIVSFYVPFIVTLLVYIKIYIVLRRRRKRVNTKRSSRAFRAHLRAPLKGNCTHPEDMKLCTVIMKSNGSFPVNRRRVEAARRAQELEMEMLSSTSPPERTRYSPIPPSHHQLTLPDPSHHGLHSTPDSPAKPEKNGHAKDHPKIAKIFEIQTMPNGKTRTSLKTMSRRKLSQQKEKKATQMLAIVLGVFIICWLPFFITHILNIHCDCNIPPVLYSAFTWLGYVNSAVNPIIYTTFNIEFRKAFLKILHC
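Potentiation of an EC20 dopamine calcium response is measured in a force-coupled, tetracycline-inducible Hek293 Trex D2 line. Compound-only kinetic reads over 180 s flag agonists before dopamine addition.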
D2 antagonist: antagonists of human D2 dopamine receptor; 340,000 compounds, 2% hits; HEK293 TREx D2 cells, calcium flux, dopamine EC80; P14416; AID 485344; inhibition, % at 10 µM; in the data active = inhibition above about 30%; inactive = below that, where a call was filed; note: 0% is about no effect
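Cells plated overnight at 30 C with tetracycline; no-wash calcium dye, 30–90 min RT; 10 s baseline; compound pinned; 180 s read; EC80 dopamine added; another 180 s read.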
D2 ag-1: D2 dopamine receptor (human) agonism | P14416 | AID 485358 | activation, % at 2 µM | HEK293 T-REx D2 cells, calcium flux agonist mode | 340,000 compounds, 0.53% hits;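 active = activation over 3 SD above normal in the single-dose calcium agonist read, cut at about 30% in these data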; note: 0% is about no effect
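Tetracycline-induced HEK293 T-REx cells with force-coupled D2 receptor, plated overnight at 30 C, loaded with no-wash calcium dye. After a 10 s baseline, compound was pin-added and calcium flux read kinetically for 180 s; calcium rises flagged agonists.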
D2 PAM-2: positive allosteric modulators of human D2 dopamine receptor. P14416. DiscoveRx D2 beta-arrestin cells, luminescence, 90 min; 100% = 57 uM dopamine signal. potentiation, % (test concentration not listed). 360,000 compounds, 0.23% hits; in the data active = potentiation above about 50%; inconclusive = mostly about 30% to 49%
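D2 cells co-treated with compound plus 50 nM dopamine (EC20) for 90 min at 37 deg C to detect potentiation. Beta-arrestin recruitment was read as enzyme-fragment luminescence after 1 h at ambient temperature. Full response was set by 57 uM dopamine.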
D2 ag-2: human D2 receptor agonism in beta-arrestin assay | P14416 | DiscoveRx PathHunter D2 beta-arrestin, luminescence, 90 min; 100% = 57 uM dopamine signal | activation, % (test concentration not listed) | 360,000 compounds, 0.084% hits | AID 624465; in the data active = activation above about 40%; inconclusive = between about 15% and that limit
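Agonist mode: compounds alone added to overnight-plated D2 PathHunter cells for 90 min at 37 C, with 57 uM final dopamine (EC100) defining full response. Beta-arrestin recruitment detected by chemiluminescent reagent, read after 1 h at ambient temperature.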
D3 arrestin ag: activates human D3 dopamine receptor beta-arrestin recruitment | AID 720506 | Potency, µM (highest dose often 76.9 µM), for the others: at the top dose activation, hits mostly activators | DiscoveRx D3 beta-arrestin cells, luminescence, 90 min | shares compounds with D2 ag-1 | 2,300 compounds, 4% hits;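 note: potency is the fitted concentration of half-maximal effect; 100% = dopamine control response; nearly all actives have a fitted effect of over 70% in size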
D2 ag-3: counter-screen for D3 agonists: human D2 dopamine receptor agonism; shares compounds with D2 ag-1; DiscoveRx PathHunter D2 beta-arrestin, luminescence, 90 min; response scale: percent relative to full dopamine signal; Potency, µM (titrated, usually from 76.9 µM), inactives show at the top dose activation, hits mostly activators; 2,300 compounds, 5.9% hits; note: potency is the fitted concentration of half-maximal effect; % of control where 0% means no effect; nearly all actives have a fitted effect of over 70% in size
* hit, by the source's call; ? = inconclusive; nt = no result shown. Unless noted, calls come from the whole dose curve; as a rule, active = well fitted activation curve with a large enough effect; inconclusive = small, poorly fitted or top-dose-only effect; inactive = flat fitted curve, though single readings scatter.

SMILES	D2 PAM-1	D2 antagonist	D2 ag-1	D2 PAM-2	D2 ag-2	D3 arrestin ag	D2 ag-3
CC1(C)OC(=O)C=C[C@]2(C)[C@H]3CC[C@@]4(C)[C@H](C(=O)O)OC(=O)[C@H]5O[C@]54[C@]3(C)C(=O)C[C@@H]12	16	11	0	-9	-2	-5%	-4%
O=C(Nc1ccc2oc(-c3cccnc3)nc2c1)c1ccc(-c2ccccc2OC(F)(F)F)o1	-10	nt	1	nt	nt	nt	nt
CN=c1scc(-c2ccco2)n1/N=C/c1ccc(O)c(O)c1	-9	28	36*	27	49*	?	35µM*
COc1ccccc1N1CCN(CC(C)N(C(=O)C2CCCCC2)c2ccccn2)CC1 (stereo not drawn)	-23	82*	40*	-13	-1	-21%	-2%
Cc1cc(-c2ccc(C)c(S(=O)(=O)Nc3ccccn3)c2)on1	1	nt	0	nt	nt	nt	nt
O=C(c1c(F)c(F)c(F)c(F)c1F)N1CCN(Cc2ccc3c(c2)OCO3)CC1	nt	nt	nt	-16	-6	nt	nt
Cc1ccc(CCNC(=O)C2CCN(S(=O)(=O)c3c(C)nn(C)c3C)CC2)cc1	-8	-30	0	-4	-1	nt	nt
O=C(c1ccco1)N1CCN(Cc2ccccc2Br)CC1	-31	78*	76*	?	?	?	50µM*
Cc1sc(NC(=O)c2ccco2)c(CN2CCN(c3ccccc3)CC2)c1C	-18	17	41*	-31	0	1%	5%
Cc1cc(O)c(C(c2cccc(F)c2)N2CCC(C)CC2)c(=O)n1Cc1ccco1 (stereo not drawn)	10	nt	1	nt	nt	nt	nt
O=c1[nH]nc(CNc2ccc(C(F)(F)F)cc2)c2ccccc12	7	0	1	1	6	nt	nt
COc1ccc(C2=CC(=O)C[C@H](c3ccc(OC)cc3)C2)cc1	0	nt	nt	-8	-2	nt	nt
O=C(c1ccccc1)N1N=C(C(F)(F)F)CC1(O)c1ccccc1 (stereo not drawn)	4	-2	-2	-12	1	nt	nt
Cc1cccc(N2CCN(CC(O)COCc3cccs3)CC2)c1C (stereo not drawn)	-16	71*	56*	-12	4	0.32µM*	13%
CCc1ccc(OCC2c3cc(OC)c(OC)cc3CCN2C(=O)c2ccc(S(=O)(=O)N3CCCC3)cc2)cc1 (stereo not drawn)	10	nt	0	nt	nt	nt	nt
c1ccc(N2CCN(Cc3cn4cccnc4n3)CC2)cc1	-24	49*	53*	-5	0	1%	23%
CC(Sc1ccccc1)C(=O)NNC(=O)c1csc(N2CCOCC2)n1 (stereo not drawn)	15	-9	0	8	3	nt	nt
O=C(CN1CCc2ccccc2C1)Nc1ccccc1F	-17	64*	47*	1	?	?	23%
COc1cccc(CC(=O)OCC(=O)NC(C)c2ccc(F)cc2)c1 (stereo not drawn)	1	-4	0	-6	-5	-1%	-1%
OC(CSc1c(Cl)cccc1Cl)CN1CCN(c2ccccc2F)CC1 (stereo not drawn)	-25	65*	68*	-11	?	?	?
Cc1ccc(CN2C(=O)C(=O)N(CC(N)=O)C2=O)cc1	-5	-11	1	-11	-3	nt	nt
O=S(=O)(NCc1ccc(F)cc1)c1cc(Br)ccc1Br	-15	4	-1	-3	-1	-1%	-5%
O=C(O)CCc1nc2ccccc2c(=O)[nH]1	-15	21	29	-5	-2	-21%	-4%
CN1CCN(CCC(=O)N/N=C/c2ccccc2F)CC1	-8	2	0	0	-1	nt	nt
